Source: PubChem (several laboratories)
A selection: hits, their analogues and other compounds. The true share with any hit is near 4.7%.
tim10-1 inh: inhibits growth of tim10-1 mutant yeast; hit rate 2.2% among 330,000; AID 463190; inhibition, % at 20 µM; S. cerevisiae tim10-1 ts strain growth, BacTiter-Glo, 24 h;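 active = inhibition of at least 40%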;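 note: mutant grown at 25 °C; 0% = DMSO wells with yeast and 100% = wells holding no yeast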
tim23-1 inh: tim23-1 yeast growth inhibition; AID 463212; hit rate 1.3% among 330,000; inhibition, % at 20 µM; S. cerevisiae tim23-1 growth, BacTiter-Glo luminescence, 24 h;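 active = growth inhibition of the mutant yeast at or above 50%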;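 note: temperature-sensitive mutant grown at 25 °C; plate controls were DMSO-treated mutant yeast for no effect and medium wells lacking yeast for full effect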
PfHsp90 set2: inhibits growth of yeast expressing Plasmodium falciparum Hsp90; S. cerevisiae expressing PfHsp90, BacTiter-Glo ATP, 48 h; yeast lacking PDR1 and PDR3 efflux regulators; inhibition, % at 9.4 µM; hit rate 0.32% among 310,000;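 active = every replicate shows inhibition above about 80%, whatever the replicate mean, limit read from the data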;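 note: 0% = DMSO neutral controls and 100% = 20 µM radicicol positive controls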
Calb FLC: affects C. albicans growth with fluconazole; C. albicans CaCi-2 (fluconazole-resistant clinical isolate) + fluconazole, Alamar Blue growth, 48 h; growth inhibition, % (no concentration beside the values); hit rate 0.57% among 300,000; AID 1979;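 active = growth inhibition above about 58% in most replicates, limit read from the data, passing the limit was not always enough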;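 note: all wells also contain fluconazole at 8 µg/ml as a sub-toxic cotreatment; 0% = median of DMSO wells and 100% = median of geldanamycin control wells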
SKKanGAS inh: inhibitors of SKKanGAS S. pyogenes growth in kanamycin (SK-promoter or general growth effect); BacTiter-Glo, 6 h; inhibition, % at 7.5 µM; hit rate 1.3% among 300,000;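 active = mean replicate score, as percent of positive control median, at least 50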;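 note: strain carries kanamycin resistance gene driven by streptokinase promoter and grows in 40 µg/ml kanamycin; loss of luminescence reflects streptokinase promoter inhibition or plain growth inhibition; 0% = median of DMSO wells and 100% = positive control at its reference dose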
TIM10 inh: growth inhibitors of TIM10 yeast strain | S. cerevisiae TIM10 strain growth, BacTiter-Glo luminescence, 24 h | inhibition, % at 10 µM | hit rate 1.4% among 330,000 | AID 463195;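 active = inhibition of 40% or more at the single tested concentration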;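 note: wild-type TIM10 isogenic control strain grown at permissive 25 °C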
* marks the source's active call; other numbers are inactive results; ? = inconclusive; . = no result shown.

SMILES	tim10-1 inh	tim23-1 inh	PfHsp90 set2	Calb FLC	SKKanGAS inh	TIM10 inh
C=CCNC(=O)/C(C#N)=C/c1ccc(C(=O)O)cc1	4.9	11.6	0.5	23.0	-3.2	-2.1
CCn1cc(C(=O)OCC(=O)Nc2cccc(Cl)c2Cl)c(=O)c2ccc(C)nc21	-3.9	-5.1	-27.9	105.7*	1.7	14.0
Cc1cccc(C(=O)NC(C)C(=O)NC(c2nc3ccccc3[nH]2)C(C)C)c1 (stereo unspecified)	-4.4	5.0	11.2	.	.	3.2
Cc1nccn1C(c1ccccc1)c1ccccc1	6.1	-3.6	-28.4	5.1	-3.9	-7.5
Cc1ccc(C(=O)NC(=S)Nc2cccc3nsnc23)cc1	-11.2	-8.4	15.7	-6.4	-0.9	3.2
COc1ccc(CCNC(=O)c2cc([N+](=O)[O-])cc([N+](=O)[O-])c2)cc1OC	.	.	-15.4	5.6	7.5	.
Cc1[nH]oc(=O)c1N=Nc1c(Cl)cccc1Cl	-44.8	-79.8	105.7*	4.1	0.3	-17.1
CC1CN(C(=S)Nc2cccc([N+](=O)[O-])c2)CC(C)O1 (stereo unspecified)	7.3	17.5	-23.0	121.0*	.	-0.7
CC1=Nc2ccccc2/C1=C\c1nc(-c2ccc(C(F)(F)F)cc2)oc1O	22.1	12.7	-17.2	-9.6	12.4	11.5
Cc1c(OCc2ccccc2)c(=O)ccn1Cc1ccccc1	6.6	8.3	13.8	-13.4	-3.5	3.3
O=c1cc(N2CCCCC2)c(-c2ccccc2)nn1Cc1ccc(F)cc1	-25.5	27.9	-74.4	4.3	16.7	5.8
COc1ccc(NC(=S)Nc2nc(CC(=O)Nc3ccccc3OC)cs2)cc1	18.5	0.0	-10.2	0.6	57.8*	9.1
COc1ccc(NC(=O)CCNS(=O)(=O)c2ccccc2F)cc1S(N)(=O)=O	-1.0	-8.5	-19.9	-0.1	-0.1	2.1
COc1ccc(/C=C2/C(=O)N(c3nc4ccccc4s3)N=C2CSc2ccc(Cl)cc2)cc1	9.4	8.8	5.3	-17.4	68.3*	9.9
CCN(CC)CCN(C(=O)c1ccc2c(c1)CCCC2)c1nc2ccc(C)cc2s1	37.5	46.4	14.5	3.4	4.3	26.0
O=[N+]([O-])c1ccc(O)c(-c2cc(C(F)(F)F)nc(-c3ccccc3)n2)c1	9.7	1.4	14.4	4.5	94.1*	20.8
CCCCn1c(O)c(N=NC(=O)c2ccncc2)c2cc(Br)ccc21	-3.3	1.0	6.1	3.5	83.4*	7.9
CC(Sc1nnc(C2CC2)n1-c1ccccc1)C(=O)N1CCCC1 (stereo unspecified)	9.2	5.4	-8.9	.	.	-1.3
CC12CCC(C(=O)Nc3nccs3)(OC1=O)C2(C)C (stereo unspecified)	26.7	9.2	.	?	0.6	4.4
COc1ccc(C(=O)c2ccc(N3CCN(C4CC(=O)NC4=O)CC3)cc2)cc1F (stereo unspecified)	8.7	14.5	3.7	12.8	73.2*	-7.1
CC(C)C(NC(=O)C(c1ccccc1)c1ccccc1)c1nc2ccccc2[nH]1 (stereo unspecified)	14.8	5.7	13.9	-0.2	79.1*	-7.6
O=C(COC(=O)c1n[nH]c(=O)c2ccccc12)NC1CCCCC1	1.1	7.4	1.4	.	.	-6.9
C=CCNC(=S)Nc1sc2c(c1C(=O)OCC)CC(C)(CC)OC2 (stereo unspecified)	23.7	35.1	-19.9	97.9*	6.6	20.7
CCN(C(=O)CSc1ccc2ccccc2n1)C1CCCCC1	13.1	41.0	-24.4	.	.	8.0
Cc1cc(C)c2sc(NNC(=O)c3ccc(S(=O)(=O)N4CCc5ccccc5C4)cc3)nc2c1	25.2	28.0	43.4	7.8	65.4*	17.5
SMILES	tim10-1 inh	tim23-1 inh	PfHsp90 set2	Calb FLC	SKKanGAS inh	TIM10 inh
COc1ccc(S(=O)(=O)N2CCOC2CNC(=O)C(=O)NCc2ccccc2Cl)cc1 (stereo unspecified)	2.0	15.0	-6.4	9.2	52.0*	9.5
CN(C)S(=O)(=O)Oc1ccc(C(=O)Nc2cccc(C(F)(F)F)c2)cc1	23.6	6.3	15.3	8.7	-8.6	12.8
Nc1nc(-c2ccccn2)nc(N)c1Cc1ccc(Cl)cc1Cl	-7.1	14.6	16.4	23.7	114.5*	-9.3
COc1ccc(-c2oc(NC(=O)CSc3ncn[nH]3)c(C#N)c2-c2ccc(OC)cc2)cc1	-3.4	-10.5	-22.4	-0.1	70.0*	-25.4
COc1cc2nc(=S)n3[nH]c(COc4ccccc4C)nc3c2cc1OC	11.3	10.0	-10.3	-23.8	63.6*	15.9
Cc1nc(N/N=C\c2ccc3c(c2)OCO3)sc1C	0.2	24.9	22.8	-6.3	53.0*	5.8
Cc1ccc(O)c(C(=O)CC(=O)c2cccc(F)c2)c1	-2.1	17.4	.	-10.9	80.5*	5.9
CN(C)c1ccc(N=Cc2nc(-c3ccccc3)oc2O)cc1	-1.4	-1.8	6.8	5.7	-16.3	-1.8
Cc1nc2c(C(=O)NCCC(C)C)c[nH]n2c(=O)c1Cc1ccccc1F	23.1	19.6	-10.9	85.1*	92.5*	19.7
O=c1c2[nH]c3ccccc3c2nc2n1CCS2	34.4	6.9	16.7	34.2	3.6	8.5
O=C(COc1ccc(F)cc1Cl)Nc1nc(-c2ccccn2)cs1	28.1	33.4	-93.6	-0.9	110.3*	0.3
O=C(N/N=C/c1cccc(F)c1)c1c(O)c2ccccc2[nH]c1=O	.	.	14.3	23.0	92.0*	.
COc1ccccc1-n1c(SCC(=O)Nc2cccc3ccccc23)nc(O)cc1=O	1.0	16.6	-1.5	8.4	39.6	6.0
CCn1nnnc1NC(=O)c1cc(Cl)c(OC)c(Cl)c1	-8.6	-6.3	-7.1	76.0*	.	-16.6
COc1cc(C(=O)Oc2cc(N)n(S(=O)(=O)c3ccccc3)n2)cc(OC)c1OC	24.7	35.5	-18.2	4.3	-1.4	19.6
Cc1ccc(NC(=O)CN(C)C(=O)COC(=O)c2ccc(Cl)cc2O)cc1	1.6	14.8	-12.4	.	.	0.5
COc1cc(/C=C2/C(=N)N3N=C(CC(=O)N4CCOCC4)SC3=NC2=O)ccc1OCc1ccc(F)cc1	19.4	20.2	-3.3	.	0.2	3.9
COc1ccc(C(O)P(=O)(OCCC(C)C)c2ccc(N(C)C)cc2)cc1 (stereo unspecified)	28.8	33.8	9.0	2.3	1.4	37.6
CCCc1nc2ccccc2n1CCOc1ccccc1	35.4	21.6	-28.3	-10.2	11.5	14.1
O=C(NNc1c(Cl)cccc1Cl)c1c(F)cccc1Cl	6.4	-1.6	7.1	-3.6	51.1*	0.0
COc1ccccc1C(C)NCC(=O)NC(=O)NCc1ccco1 (stereo unspecified)	-3.1	5.8	2.5	-8.7	0.5	6.8
CC/C(C)=N/Nc1cccc([N+](=O)[O-])c1	26.6	-57.7	3.6	91.8*	0.8	26.9
COc1ccc(-c2nc(/C=C3\C(C)=Nc4ccccc43)c(O)o2)cc1	30.0	22.5	-1.9	1.4	58.3*	21.7
